Data from PubChem BioAssay (NCI).
The panel holds about 79,000 compounds, 15% with a hit somewhere; the sample as a whole holds those more often. A number with no mark means an inactive call. Activity calls are given as the source filed them. Rule as the data show it: active = growth inhibition above about 70%; inactive = the rest.

Assays:
[1] = NCI Yeast Anticancer Drug Screen. Data for the rad50 strain (AID 155);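 also: 0% = growth of vehicle-only cultures of the same strain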; details: S. cerevisiae rad50 strain growth inhibition, active compounds read high
Summary of the method: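 A DNA repair-deficient yeast mutant serves as the test organism; compound-induced growth inhibition is calculated against vehicle-treated cells.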

[2] = NCI Yeast Anticancer Drug Screen. Data for the mec2-1 strain (AID 157); details: S. cerevisiae mec2-1 strain, active compounds read high
Summary of the method: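 Cells of the genetically defined mec2-1 yeast strain are incubated with test compound. Inhibition of growth is calculated against vehicle-treated controls.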

[3] = NCI Yeast Anticancer Drug Screen. Data for the sgs1 mgt1 strain (AID 161);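 also: 0% = growth of cultures given vehicle only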; details: S. cerevisiae sgs1 mgt1 strain, active compounds read high
Summary of the method: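 Mutant yeast exposed to compound; growth scored against vehicle-only wells.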

[4] = NCI Yeast Anticancer Drug Screen. Data for the cln2 rad14 strain (AID 165);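 also: 0% = growth equal to vehicle treated cultures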; details: S. cerevisiae cln2 rad14 strain, active compounds read high
Summary of the method: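 The screen exposed genetically defined yeast (cln2 rad14) to test compounds and scored growth inhibition relative to vehicle-treated controls.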

[5] = NCI Yeast Anticancer Drug Screen. Data for the bub3 strain (AID 167); details: S. cerevisiae bub3 mutant strain, active compounds read high
Summary of the method: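 Inhibition values come from growth of compound-treated mutant yeast normalised to vehicle-treated controls.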

[6] = NCI Yeast Anticancer Drug Screen. Data for the mlh1 rad18 strain (AID 175); details: S. cerevisiae mlh1 rad18 strain growth inhibition, active compounds read high
Summary of the method: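 Compound-treated yeast growth, normalised to vehicle controls. Strain bears defined DNA repair mutations.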

[7] = at 5.0 µM (retest, dose inferred, filed as 0.5)
[8] = at 50.0 µM (retest, dose inferred, filed as 5.0)

SMILES | growth inhibition [1, 7] | growth inhibition [1, 8] | growth inhibition ([1]; at 50.0 µM) | growth inhibition [2, 7] | growth inhibition [2, 8] | growth inhibition ([2]; at 50.0 µM) | growth inhibition [3, 7] | growth inhibition [3, 8] | growth inhibition ([3]; at 50.0 µM) | growth inhibition [4, 7] | growth inhibition [4, 8] | growth inhibition ([4]; at 50.0 µM) | growth inhibition [5, 7] | growth inhibition [5, 8] | growth inhibition ([5]; at 50.0 µM) | growth inhibition [6, 7] | growth inhibition [6, 8] | growth inhibition ([6]; at 50.0 µM)
CN(C)CCSC1=Nc2ccc(Cl)cc2C(c2ccccc2Cl)N(C)C1 (centres undefined) | 8% | 80% (active) | 96.7% (active) | 3% | 47% | 95.7% (active) | 3% | 78% (active) | 88.3% (active) | 4% | 27% | 80.2% (active) | 0% | 82% (active) | 97% (active) | 10% | 84% (active) | 95.8% (active)
COc1ccc2nc3c4c(nccc4c2c1)-c1ncccc1C3=O | 93% (active) | 97% (active) | 89.2% (active) | 31% | 98% (active) | 87.5% (active) | 43% | 97% (active) | 90.8% (active) | 61% | 97% (active) | 90.6% (active) | 58% | 96% (active) | 89.5% (active) | 93% (active) | 97% (active) | -43%
Cc1ccc(NC(=S)C#N)cc1Cl | 46% | 44% | 56.7% | 34% | 44% | 43.4% | 41% | 60% | 77.3% (active) | 37% | 40% | 46.1% | 46% | 45% | 69.9% | 45% | 53% | 4.7%
OC(Cc1cc(CC(O)(C(F)(F)F)C(F)(F)F)nc(CC(O)(C(F)(F)F)C(F)(F)F)c1)(C(F)(F)F)C(F)(F)F | 8% | 99% (active) | 99.5% (active) | 1% | 100% (active) | 99.5% (active) | -9% | 99% (active) | 99.4% (active) | 29% | 100% (active) | 97.8% (active) | -15% | 100% (active) | 99.3% (active) | 19% | 99% (active) | 99.5% (active)
CC1CC(C)(C)OB(OC(C)CC(C)(C)OB2OC(C)CC(C)(C)O2)O1 (centres undefined) | -4% | -35% | 9.6% | -1% | -39% | 15.7% | -4% | -35% | 22.6% | 2% | -43% | 83% (active) | 1% | -33% | 17.7% | 0% | -34% | -32.9%
COc1cc(NCc2ccc3nc(N)nc(N)c3c2C)cc(OC)c1OC (tested in a mixture with another compound) | 24% | 54% | 12.3% | 18% | 87% (active) | 51.8% | 12% | 31% | 43.2% | 23% | 23% | 2.8% | 17% | 24% | 5.05% | 23% | 36% | -45.4%
O=C(O)c1ccc2c(c1)C(=O)c1ccccc1C2=O | -1% | 33% | 95.9% (active) | -1% | 28% | 99.3% (active) | 3% | 26% | 91.2% (active) | -1% | 30% | 14.2% | 1% | 31% | 98.7% (active) | -2% | 41% | 96.5% (active)
CCSc1nc2ccccc2o1 | 7% | 0% | 54.4% | 0% | -1% | 39.6% | 6% | 2% | 9.4% | 6% | -2% | 30.6% | 3% | -2% | 42.6% | 3% | -3% | -15.7%
CN(C)c1ccc(/C=C/c2nccc3ccccc23)cc1 | -9% | 96% (active) | 91% (active) | 8% | 96% (active) | 91.9% (active) | 3% | 97% (active) | 94.7% (active) | -8% | 96% (active) | 75.5% (active) | 4% | 97% (active) | 93.7% (active) | 10% | 95% (active) | 91% (active)
O=C(Nc1ccc(Cl)c(Cl)c1)Nc1ccccc1O | 5% | 50% | 46.2% | 6% | 35% | 39.9% | 0% | 31% | 48.8% | 12% | 39% | 53.3% | 46% | 78% (active) | 64% | 1% | 54% | 76.2% (active)
CCCc1cc(=O)oc2c3c(c4c(c12)OC(C)(C)CC4)OC(C)[C@H](C)[C@@H]3O (some centres undefined) | 36% | 90% (active) | 83.7% (active) | 36% | 92% (active) | 85.6% (active) | 28% | 90% (active) | 80.2% (active) | 27% | 93% (active) | 85.2% (active) | 12% | 90% (active) | 80.1% (active) | 31% | 94% (active) | 77% (active)
c1csc(-c2[nH]nc3c2CCc2ccccc2-3)c1 | 19% | 97% (active) | 98.3% (active) | -13% | 97% (active) | 96.6% (active) | -2% | 98% (active) | 97.6% (active) | -6% | 96% (active) | 98.5% (active) | 18% | 98% (active) | 97.1% (active) | -3% | 97% (active) | 98.8% (active)
NC(=S)Nc1ccc2c(c1)Cc1ccccc1-2 | 2% | 29% | 64.5% | -4% | 3% | -0.4% | 2% | 23% | 59.9% | -5% | -10% | 23.4% | 0% | 58% | 47% | 7% | 38% | 60.4%
COc1ccc(C(Cn2ccnc2)Sc2ccc(Cl)c(Cl)c2)cc1 (centres undefined) | 74% (active) | 97% (active) | 92.9% (active) | 60% | 97% (active) | 93.8% (active) | 72% (active) | 97% (active) | 88.7% (active) | 47% | 86% (active) | 90.7% (active) | 76% (active) | 98% (active) | 86.5% (active) | 81% (active) | 96% (active) | 91.3% (active)
CCCN(CCC)C(=O)c1ccc(C)cc1 | 1% | 21% | 4.3% | 2% | 5% | 97.9% (active) | 2% | 5% | 0.05% | 3% | 24% | -17.1% | 3% | 28% | 2.9% | -3% | 17% | 7.2%
O=C(c1ccccc1)C(Br)[N+](=O)[O-] (centres undefined) | 99% (active) | 99% (active) | 99.7% (active) | 99% (active) | 99% (active) | 99.7% (active) | 99% (active) | 100% (active) | 99.7% (active) | 93% (active) | 99% (active) | 99.7% (active) | 100% (active) | 100% (active) | 99.8% (active) | 99% (active) | 99% (active) | 99.7% (active)
O/N=C1\c2ccccc2-c2ccc(F)cc21 | 20% | 90% (active) | 95% (active) | 7% | 73% (active) | 84.2% (active) | 13% | 87% (active) | 91.6% (active) | 5% | 71% (active) | 63% | 1% | 77% (active) | 91.1% (active) | 13% | 78% (active) | 93.8% (active)
COc1ccc(OC)c(Cc2cnc3nc(N)nc(N)c3c2C)c1 | 21% | 35% | 67.5% | 18% | 74% (active) | 19.7% | 12% | 36% | 41.5% | 9% | 19% | 6.45% | 13% | 19% | 29.1% | 18% | 23% | -1.5%
